Results reported in PubChem BioAssay (NCI).
This is part of a sample that, as a whole, favours compounds with a hit. Of some 83,000 tested, about 20% had one in any assay.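 Method: cells in 96-well plates; compound added at one concentration; 48 h incubation; percent growth measured; values under 10 scored active.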 The source made the active and inactive calls.

Key:
Assay in all cases: NCI-60 one-dose screen, 48 h (100 = growth as untreated, 0 = no growth, -100 = all killed)
Details in all cases: 10 µM unless noted
NCI-H23 lung = system: NCI-H23 lung
NCI-H226 lung = system: NCI-H226 lung
NCI-H322M lung = system: NCI-H322M lung
HOP-62 NSCLC = system: HOP-62 NSCLC
NCI-H460 lung = system: NCI-H460 lung
HOP-92 NSCLC = system: HOP-92 NSCLC
NCI-H522 lung = system: NCI-H522 lung
A549/ATCC NSCLC = system: A549/ATCC NSCLC
786-0 renal = system: 786-0 renal
COLO 205 colon = system: COLO 205 colon
DU-145 prostate = system: DU-145 prostate
K-562 leukemia = system: K-562 leukemia
MALME-3M melanoma = system: MALME-3M melanoma
MDA-MB-231 breast = system: MDA-MB-231 breast
RXF 393 renal = system: RXF 393 renal
SF-268 CNS = system: SF-268 CNS
SF-295 CNS = system: SF-295 CNS
UACC-257 melanoma = system: UACC-257 melanoma
M14 melanoma = system: M14 melanoma
SF-539 CNS = system: SF-539 CNS

Measured: growth

CSc1cnc2ccccc2n1
inactive: NCI-H23 lung 103% | NCI-H226 lung 103% | NCI-H322M lung 94.4% | HOP-62 NSCLC 84.7% | NCI-H460 lung 102% | HOP-92 NSCLC 99.6% | NCI-H522 lung 80% | A549/ATCC NSCLC 82.8% | 786-0 renal 107% | COLO 205 colon 116% | DU-145 prostate 115% | K-562 leukemia 106% | MALME-3M melanoma 88.7% | MDA-MB-231 breast 95.7% | RXF 393 renal 111% | SF-268 CNS 105% | SF-295 CNS 97.9% | UACC-257 melanoma 91.3% | M14 melanoma 97.3%

NC(=S)N/N=C/c1ccc(OC(=O)COc2ccc(Cl)cc2)cn1
inactive: NCI-H23 lung 33.5% | NCI-H226 lung 93.5% | NCI-H322M lung 42.5% | HOP-62 NSCLC 53% | NCI-H460 lung 69.7% | HOP-92 NSCLC 66.9% | NCI-H522 lung 43.3% | A549/ATCC NSCLC 107% | 786-0 renal 32.5% | COLO 205 colon 84.7% | DU-145 prostate 29.3% | K-562 leukemia 44.1% | MALME-3M melanoma 45.5% | MDA-MB-231 breast 66.6% | RXF 393 renal 67% | SF-268 CNS 27.8% | SF-295 CNS 99.2% | UACC-257 melanoma 78.1% | M14 melanoma 17.9%

O=C1NC(=O)C(c2ccccc2)O1 (stereo not given)
inactive: NCI-H23 lung 102% | NCI-H226 lung 105% | NCI-H322M lung 98.9% | HOP-62 NSCLC 104% | NCI-H460 lung 109% | HOP-92 NSCLC 104% | NCI-H522 lung 90.2% | A549/ATCC NSCLC 100% | 786-0 renal 90.3% | COLO 205 colon 108% | DU-145 prostate 119% | K-562 leukemia 92.6% | MALME-3M melanoma 100% | MDA-MB-231 breast 122% | RXF 393 renal 121% | SF-268 CNS 115% | SF-539 CNS 96.4% | UACC-257 melanoma 98.8% | M14 melanoma 100%

CC(C)c1ccccc1NC(=O)N1CCC(C(C)C)CC1
inactive: NCI-H23 lung 107% | NCI-H226 lung 95.4% | NCI-H322M lung 97.7% | HOP-62 NSCLC 107% | NCI-H460 lung 107% | HOP-92 NSCLC 95.8% | NCI-H522 lung 106% | A549/ATCC NSCLC 101% | 786-0 renal 103% | COLO 205 colon 117% | DU-145 prostate 112% | K-562 leukemia 99.4% | MALME-3M melanoma 105% | MDA-MB-231 breast 117% | RXF 393 renal 101% | SF-268 CNS 115% | SF-539 CNS 111% | UACC-257 melanoma 95.8% | M14 melanoma 107%

NNc1ncnc2nc[nH]c12
active: NCI-H522 lung -15.7%
inactive: NCI-H23 lung 85.2% | NCI-H226 lung 47.9% | NCI-H322M lung 50.5% | HOP-62 NSCLC 40.7% | NCI-H460 lung 50.4% | HOP-92 NSCLC 86.9% | A549/ATCC NSCLC 31.5% | 786-0 renal 43.2% | COLO 205 colon 52.5% | DU-145 prostate 36.6% | K-562 leukemia 48.4% | MALME-3M melanoma 120% | MDA-MB-231 breast 14.9% | SF-268 CNS 83.7% | SF-295 CNS 45.9% | SF-539 CNS 101% | UACC-257 melanoma 45.1% | M14 melanoma 48%
